Source: PubChem
An excerpt weighted towards active compounds, which were near 19% of everything screened.
TGFb SMAD3 inh: TGF-b pathway inhibition; HepG2 CAGA-GFP TGF-b/SMAD3 reporter, GFP fluorescence, 18 h; TGF-beta stimulated, 500 pg/mL final; Potency, µM (doses to about 46.1 µM), for inactives: at the top dose activity, negative = inhibition, hits mostly inhibitors; 410,000 compounds, 1.2% hits; note: potency is the fitted concentration of half-maximal effect; % is set by controls: 0 for no effect and ±100 for the full control effect; nearly all actives have a fitted effect of over 65% in size
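TGF-beta reporter screen: HEPG2 CAGA-GFP, 1% FBS, 500 pg/mL TGF-beta final, 18 h; per-cell GFP summed per well; curves fitted and categorized by class.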
IL-1B inflam inh: blocks inflammasome-driven IL-1 beta release | THP-1 LPS/ATP IL-1B secretion, AlphaLISA, 16 h; hits give low values | activity change, % at 57.5 µM | 360,000 compounds, 4.7% hits; in the data active = activity change below about -50%; inconclusive = mostly about -30% to -49%; note: % is set by controls: 0 for no effect and ±100 for the full control effect
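Secreted IL-1B measured by AlphaLISA bead assay after 16 h compound exposure of THP-1 cells; compounds (final up to 57.5 uM) added 1 h before LPS (250 ng/mL) and ATP (1.25 mM) stimulation; lower signal means less secretion.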
TDP1 cell noCPT: qHTS for Inhibitors of human tyrosyl-DNA phosphodiesterase 1 (TDP1): qHTS in cells in absence of CPT; DT40 Tdp1-/- hTDP1 cells, no CPT, ATP luminescence, 48 h; Potency, µM (doses to about 46.2 µM), for inactives: top-dose activity change, negative = growth inhibition, hits mostly inhibitors; 420,000 compounds, 15% hits; note: potency is the fitted concentration of half-maximal effect; % is set by controls: 0 for no effect and ±100 for the full control effect; nearly all actives have a fitted effect of over 55% in size
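No-CPT arm: Tdp1-/-;hTDP1 DT40 cells (400/well) plus compounds, incubated ≥48 hr at 37 °C. Readout CellTiter-Glo luminescence.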
TDP1 cell CPT: growth inhibition of DT40 Tdp1-/-;hTDP1 cells with camptothecin (screen for TDP1 inhibitors). 420,000 compounds, 12% hits. chicken DT40 Tdp1-/-;hTDP1 cells + 20 nM CPT, ATP luminescence, 48 h. Potency, µM (highest dose often 46.2 µM), inactives show at the highest dose activity change, negative = growth inhibition, actives largely listed as inhibitors; note: potency is the fitted concentration of half-maximal effect; % is set by controls: 0 for no effect and ±100 for the full control effect; nearly all actives have a fitted effect of over 55% in size
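Cell growth measured by CellTiter-Glo luminescence after a minimum 48 h, 37 C compound exposure with 20 nM CPT in Tdp1-knockout DT40 cells stably expressing hTDP1, seeded 400/well; qHTS titration format.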
HepG2 tox: counter-screen for TGF-b inhibitors: cytotoxicity in HepG2 cells; 410,000 compounds, 0.76% hits; HepG2 CAGA-GFP viability, ATP luminescence, 18 h; AID 588856; Potency, µM (doses to about 46.1 µM), without a hit: top-dose activity change, negative = cytotoxicity, hits mostly cytotoxic; note: potency is the fitted concentration of half-maximal effect
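CellTiter-Glo luminescence gave cytotoxicity after 18 hours at 37 degrees C. The cells were HepG2 CAGA-GFP in 1% FBS DMEM, stimulated with 500 pg/mL TGF-beta after compound addition. %Activity was normalised to no-cell wells (complete cell-killing) and DMSO (no toxicity), and curves were fitted and classified.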
S-ASM inh: inhibitors of human secretory acid sphingomyelinase; placental ASM, HMU-PC fluorogenic substrate, 60 min; Potency, µM (top dose mostly 57.5 µM), without a hit: at the top dose activity change, negative = inhibition, usual class: inhibitors; 340,000 compounds, 0.006% hits; note: potency is the fitted concentration of half-maximal effect
Target sequence (P17405 47-631 limits assumed): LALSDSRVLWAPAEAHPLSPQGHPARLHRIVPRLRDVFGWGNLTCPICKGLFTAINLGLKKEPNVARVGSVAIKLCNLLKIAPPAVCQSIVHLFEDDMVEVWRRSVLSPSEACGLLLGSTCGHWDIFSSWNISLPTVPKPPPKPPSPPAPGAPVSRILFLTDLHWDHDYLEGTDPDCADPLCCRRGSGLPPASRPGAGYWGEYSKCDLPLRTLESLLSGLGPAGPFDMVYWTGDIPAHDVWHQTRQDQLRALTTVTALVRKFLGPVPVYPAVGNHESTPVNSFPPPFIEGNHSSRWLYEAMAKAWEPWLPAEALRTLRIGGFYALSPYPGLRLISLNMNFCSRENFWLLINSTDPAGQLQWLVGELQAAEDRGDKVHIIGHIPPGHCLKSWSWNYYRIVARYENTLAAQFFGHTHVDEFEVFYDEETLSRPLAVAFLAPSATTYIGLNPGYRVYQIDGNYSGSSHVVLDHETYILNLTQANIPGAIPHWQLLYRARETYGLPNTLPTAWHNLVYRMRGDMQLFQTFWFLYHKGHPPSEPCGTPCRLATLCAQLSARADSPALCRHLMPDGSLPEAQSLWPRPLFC
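HMU-PC0 cleavage (9 uM final) by human placental ASM, 60 min at 37 °C following 10 min compound exposure at RT; stopped at pH 10, fluorescence Ex 386/Em 447 nm.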
Active calls of the source: *. Unless noted, calls come from the whole dose curve; as a rule, active = well fitted curve in the direction sought with a large enough effect; inconclusive = small, poorly fitted or top-dose-only effect, or another doubt; inactive = no such curve, though single readings can be large; an effect the other way counts as inactive or inconclusive.

Screening O=S(=O)(c1cccs1)N1CCN(c2cccc(Cl)c2)CC1 returned TGFb SMAD3 inh -19.8%, IL-1B inflam inh -10.6, TDP1 cell noCPT -28.0%, TDP1 cell CPT -24.7%, HepG2 tox -17.7% and S-ASM inh -0.9%.
CC(=O)Nc1ccc(S(=O)(=O)Nc2cccc(-c3nc4cc(C)ccc4o3)c2)cc1 was read as TGFb SMAD3 inh -14.6%, IL-1B inflam inh 9.2, TDP1 cell noCPT 20.6µM*, TDP1 cell CPT 20.6µM*, HepG2 tox -11.5% and S-ASM inh -7.5%.
`COc1ccc(-c2cc(C(=O)N/N=C(\C)c3cccnc3)c3cc(C)ccc3n2)cc1OC` gave TGFb SMAD3 inh inconclusive, IL-1B inflam inh -22.5, TDP1 cell noCPT 1.16µM*, TDP1 cell CPT 8.2µM*, HepG2 tox -53.0% and S-ASM inh 23.7%.
Cc1c(NC(=O)c2ccc(Br)s2)c(=O)n(-c2ccccc2)n1C was read as TGFb SMAD3 inh 7.4%, IL-1B inflam inh 10.3, TDP1 cell noCPT -1.7%, TDP1 cell CPT inconclusive, HepG2 tox -1.0% and S-ASM inh 4.4%.
O=C(Cc1ccccc1)NCC1COc2ccccc2O1 (stereo unspecified) was read as TGFb SMAD3 inh -8.0%, IL-1B inflam inh 1.7, TDP1 cell noCPT -13.0%, TDP1 cell CPT 3.8%, HepG2 tox 0.8% and S-ASM inh 1.1%.
Screening CCCCn1c(=N)n(CC(O)COc2ccc(C)cc2)c2ccccc21 (stereo unspecified) returned TGFb SMAD3 inh inconclusive, IL-1B inflam inh -73.2*, TDP1 cell noCPT 4.11µM*, TDP1 cell CPT 6.51µM*, HepG2 tox 12.6µM* and S-ASM inh -2.3%.
Cc1cccn2c(CNCCCOc3cccnc3)c(C(=O)N3CCOCC3)nc12 was read as TGFb SMAD3 inh inconclusive, IL-1B inflam inh 10.7, TDP1 cell noCPT -8.6%, TDP1 cell CPT -0.9%, HepG2 tox -7.9% and S-ASM inh 2.6%.
For Cc1ccc(S(=O)(=O)NNc2nc3ccccc3nc2C(F)(F)F)cc1 the results were TGFb SMAD3 inh inconclusive, IL-1B inflam inh -10.6, TDP1 cell noCPT 18.4µM*, TDP1 cell CPT inconclusive, HepG2 tox -27.6% and S-ASM inh 16.2%.
For Cc1ccc(OCC(=O)NCCCNC(=O)c2cccnc2)cc1 the results were TGFb SMAD3 inh -1.1%, IL-1B inflam inh 6.0, TDP1 cell noCPT 8.0%, TDP1 cell CPT -5.2%, HepG2 tox -1.4% and S-ASM inh 1.6%.
`O=C(O)c1cccnc1SC1CC(=O)N(c2ccccc2)C1=O` (stereo unspecified) gave TGFb SMAD3 inh 3.0%, IL-1B inflam inh 5.2, TDP1 cell noCPT 7.7%, TDP1 cell CPT -14.5%, HepG2 tox 10.4% and S-ASM inh 2.2%.
For O=C(COC(=O)/C=C/c1ccc(S(=O)(=O)N2CCOCC2)cc1)NCc1ccccc1 the results were TGFb SMAD3 inh -24.1%, IL-1B inflam inh -25.8, TDP1 cell noCPT 13µM*, TDP1 cell CPT 7.31µM*, HepG2 tox -27.7% and S-ASM inh -1.2%.
For CC(=O)C1=NN(c2ccccc2)C(c2cccs2)N1c1ccc(N(C)C)cc1 (stereo unspecified) the results were TGFb SMAD3 inh inconclusive, IL-1B inflam inh -71.5*, TDP1 cell noCPT 3.98µM*, TDP1 cell CPT 2.24µM*, HepG2 tox -52.8% and S-ASM inh inconclusive.
COc1ccc(OCC(=O)Nc2cccc3cccnc23)cc1 was read as TGFb SMAD3 inh -0.3%, IL-1B inflam inh 24.2, TDP1 cell noCPT 1.1%, TDP1 cell CPT -4.8%, HepG2 tox -29.4% and S-ASM inh -0.7%.
`CN(Cc1ccccc1)C(=O)c1ccc(NC(=O)Cc2cccc(NC(=O)C3CCN(C(=O)C4CCC4)CC3)c2)cc1` gave TGFb SMAD3 inh -26.9%, IL-1B inflam inh -4.9, TDP1 cell noCPT inconclusive, TDP1 cell CPT inconclusive, HepG2 tox -18.5% and S-ASM inh 1.7%.
Screening NS(=O)(=O)c1ccc(N2CCN(CCOc3ccc(Cl)cc3)CC2)nc1 returned TGFb SMAD3 inh -23.2%, IL-1B inflam inh -10.9, TDP1 cell noCPT 14.6µM*, TDP1 cell CPT inconclusive, HepG2 tox -49.7% and S-ASM inh 0.2%.
`COc1ccc(C=NNC(=O)CCCC(=O)NN=Cc2ccc(OC)c(O)c2)cc1O` gave TGFb SMAD3 inh -14.5%, IL-1B inflam inh -12.6, TDP1 cell noCPT -4.3%, TDP1 cell CPT 11.2%, HepG2 tox -26.5% and S-ASM inh -0.4%.
`CC(C)CC(=O)NC(=S)Nc1nc(-c2cccc3ccccc23)cs1` gave TGFb SMAD3 inh inconclusive, IL-1B inflam inh 22.9, TDP1 cell noCPT 20.6µM*, TDP1 cell CPT -16.6%, HepG2 tox -12.7% and S-ASM inh -14.1%.
Screening NC1=NC[C@H](Cc2ccc(O)cc2)N1CCC12CC3CC(CC(C3)C1)C2 returned TGFb SMAD3 inh -7.9%, IL-1B inflam inh inconclusive, TDP1 cell noCPT inconclusive, TDP1 cell CPT 8.2µM*, HepG2 tox -4.9% and S-ASM inh -2.9%.
For COc1cccc(CNC(=O)CSc2nc3ccccc3nc2Cc2ccccc2)c1 the results were TGFb SMAD3 inh 1.1%, TDP1 cell noCPT inconclusive, TDP1 cell CPT inconclusive and HepG2 tox -16.4%.
For O=C(c1ccc(Cl)c([N+](=O)[O-])c1)N(Cc1ccc(F)cc1)C1CCS(=O)(=O)C1 (stereo unspecified) the results were TGFb SMAD3 inh 0.0%, IL-1B inflam inh -94.7*, TDP1 cell noCPT inconclusive, TDP1 cell CPT 6.2%, HepG2 tox -1.6% and S-ASM inh -3.1%.
For CCc1nn(CC(=O)NCCc2ccc(OC)c(OC)c2)c(=O)c2cc3occc3n12 the results were TGFb SMAD3 inh -19.9%, TDP1 cell noCPT -13.9%, TDP1 cell CPT inconclusive and HepG2 tox -21.1%.
COc1ccc(-c2nc3ccccc3n2Cc2ccc(C(C)C)cc2)cc1 was read as TGFb SMAD3 inh inconclusive and HepG2 tox -113.0%.
Screening CCN(CC(=O)Nc1cccc(S(=O)(=O)N(C)c2ccccc2)c1)Cc1ccccc1 returned TGFb SMAD3 inh -2.3%, IL-1B inflam inh 4.7, TDP1 cell noCPT inconclusive, TDP1 cell CPT 18.4µM*, HepG2 tox -12.6% and S-ASM inh -0.3%.
Screening CC(C)Oc1cc(F)ccc1-c1cc(C(=O)NCc2cccs2)[nH]n1 returned TGFb SMAD3 inh 2.9%, IL-1B inflam inh 0.0, TDP1 cell noCPT inconclusive, TDP1 cell CPT inconclusive and HepG2 tox -39.5%.
Screening C/C(=N\NC(=O)c1cc(-c2cccnc2)nc2ccccc12)c1ccc(O)cc1O returned TGFb SMAD3 inh -8.6%, IL-1B inflam inh 49.3, TDP1 cell noCPT 10.3µM*, TDP1 cell CPT 11.6µM*, HepG2 tox -20.1% and S-ASM inh 6.5%.
Screening Cc1ccc(-n2nc3c(=O)n(CC(=O)NCc4ccccc4)nc(C)c3c2C)cc1 returned TGFb SMAD3 inh inconclusive, IL-1B inflam inh 15.1, TDP1 cell noCPT -2.9%, TDP1 cell CPT 8.2%, HepG2 tox -10.7% and S-ASM inh 0.4%.
